Most compounds without a hit are left out; they make up all but 4.4% or so of the library.
ALOX12 inhib: 12-hLO (ALOX12) enzyme inhibition | P18054 | purified 12-hLO, xylenol orange hydroperoxide absorbance | Potency, µM (series often up to 57.1 µM), without a hit: at the highest dose activity change, negative = inhibition, usual class: inhibitors | 150,000 compounds, 0.12% hits | AID 1452; further: nearly all actives have a fitted effect of over 55% in size
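Hydroperoxide output read as Fe(III)-xylenol orange absorbance, 573-to-405 nm ratio, after 30 min reaction with 40 uM arachidonic acid. Enzyme: 150 nM purified human 12hLO, 15 min compound preincubation; 25 mM Hepes pH 7.0, room temperature.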
p53ts 32C kill: kills p53ts cells at the permissive temperature | Potency, µM (titrated, usually from 46.1 µM), without a hit: at the highest dose activity change, negative = cytotoxicity, usual class: cytotoxic | 130,000 compounds, 0.93% hits | AID 924 | H1299-p53A138V at 32C, ATP luminescence viability, 24 h;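 further: 0% = DMSO and -100% = full killing by reference compound; nearly all actives have a fitted effect of over 55% in size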
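ATP-content luminescence (ATPlite) read-out after 24 h compound exposure at 32C in H1299-p53A138V cells (600/well). Tested up to 46 uM. Normalized to DMSO (0%) and 100 uM tamoxifen (100% killing); Hill-fit AC50.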
HPGD block: blocks human HPGD enzyme activity; P15428; 150,000 compounds, 4.3% hits; Potency, µM, inactives show top-dose activity change, negative = inhibition, usual class: inhibitors; purified HPGD, NADH fluorescence kinetic, PGE2 substrate; active means well fitted inhibition curve with a large enough effect, not every such curve was filed as active; inconclusive means small, poorly fitted or top-dose-only effect, or another doubt; inactive means no such curve, though single readings can be large or run the other way
Target sequence (P15428 whole entry, looked up): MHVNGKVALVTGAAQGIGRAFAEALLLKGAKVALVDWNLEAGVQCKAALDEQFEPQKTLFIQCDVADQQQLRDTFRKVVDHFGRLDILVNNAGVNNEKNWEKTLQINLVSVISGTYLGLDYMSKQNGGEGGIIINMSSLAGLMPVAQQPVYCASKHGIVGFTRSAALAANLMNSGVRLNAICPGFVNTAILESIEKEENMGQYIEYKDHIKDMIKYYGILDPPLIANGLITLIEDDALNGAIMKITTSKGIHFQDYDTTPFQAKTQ
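20 nM HPGD preincubated 15 min at room temperature with compound in 50 mM Tris-HCl pH 8, 0.01% Tween 20. Started with 1 mM NAD+ and 30 uM prostaglandin E2; NADH fluorescence (360/450 nm) read 5 times over 30-s intervals, last minus first.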
p53ts 39C tox: p53ts cell cytotoxicity, nonpermissive temperature; 130,000 compounds, 1.5% hits; Potency, µM (top dose mostly 46.1 µM), for inactives: at the top dose activity change, negative = cell killing, usual class: cytotoxic; AID 902; H1299-p53A138V viability at 39C, ATP luminescence, 24 h; further: nearly all actives have a fitted effect of over 55% in size
Starred values were filed as active, the others as inactive; ? = inconclusive; nt = not tested or not shown; ! = not active in a repeat; [ ] = dose if it differs, or a comment. Unless noted, the call rests on the fitted dose curve; in most records, active means well fitted curve in the direction sought with a large enough effect; inconclusive means small, poorly fitted or top-dose-only effect, or another doubt; inactive means no such curve, though single readings can be large; an effect the other way counts as inactive or inconclusive. Unless noted, on the % scale 0 is the no-effect control and ±100 the full control effect; potency means the concentration at half of the fitted maximal effect.

SMILES	ALOX12 inhib	p53ts 32C kill	HPGD block	p53ts 39C tox
O=C(CSc1nc2ccccc2c(=O)[nH]1)c1cccs1	-1%	0%	13µM*	-4%
CC(=O)c1ccc(S(=O)(=O)Nc2ccc(-c3ccc(N4CCCCC4)nn3)cc2)cc1	nt	?	nt	4µM*
O=C(CSc1c2c(nc3ccccc13)CCC2)Nc1ccc(F)cc1F	nt	-3%	nt	11%
CC(=O)NC(=S)Nc1ccc(NC(=O)c2cccs2)cc1	-1%	nt	-23%	nt
CCOC(=O)c1c(NC(=O)CSc2nnc(-c3cccc(C)c3)n2CC)sc(C(C)=O)c1C	-2%	nt	16µM*	nt
COc1ccc(CNC(=O)c2cnc(N3CCOCC3)c3ccccc23)cc1	nt	10%	nt	-24%
Cc1cccc(/N=C/c2c(O)[nH]c3ccccc23)n1	-8%	?	-17%	?
NC(=NC1C2CC3CC(C2)CC1C3)Nc1ccc(I)cc1 (stereo not drawn)	-2%	-8%	-11%	25µM*
CC(=O)NCCNc1ncnc2ccc(-c3ccccc3C#N)cc12	nt	-6%	nt	2%
CCC(=O)Nc1ccc(Oc2ccc3c(c2)C(=O)NC3=O)cc1	-1%	1%	16µM*	10%
Clc1ccc(OCc2nn3c(-c4ccco4)nnc3s2)c(Cl)c1	-7%	-14%	3.2µM*	-13%
Cc1ccc(OCC(=O)Nc2ccc3nn(-c4ccc(C)cc4)nc3c2)cc1	nt	-4%	nt	-3%
Cc1ccc(N(C)C(=O)Cn2cnc3onc(-c4ccc(F)cc4)c3c2=O)cc1C	nt	5%	nt	-4%
CN(Cc1ccccc1)C(=O)c1ccc(CSc2nc3cccnc3n2Cc2ccccc2)cc1	nt	12%	nt	nt
CCCCn1c(=O)[nH]c2ccccc21	-3%	nt	-2%	nt
O=S(=O)(NC1CCCC1)c1ccc(Br)s1	-4%	2%	25µM*	12%
COc1ccccc1-c1nnc2sc(-c3ccc(N(C)C)cc3)nn12	2%	8%	nt	9%
CCN(CC)C(=O)Cn1c(=O)nc(-c2ccccc2F)c2cc(Cl)ccc21	nt	14%	nt	13%
O=C(NCCc1ccccc1Cl)c1ccc(Cn2c(=O)c3cccn3c3cccnc32)cc1	nt	10µM*	nt	?
CCOC(=O)NCc1ccc(Cl)c(Cl)c1	-1%	-3%	2%	1%
COc1ccc(C(c2sc3nc(C)nn3c2O)N2CCc3ccccc3C2)cc1 (stereo not drawn)	-8%	-5%	22µM*	17%
Clc1ccccc1-c1nnn(Cc2ccc(-c3nn[nH]n3)cc2)n1	-4%	7%	13µM*	9%
CCc1ccccc1NC(=O)CN(C)C(=O)Cn1ncc(Cl)c(Cl)c1=O	1%	3.5µM*	-4%	3.2µM*
C[C@@H]1CN(CCCn2c3ccccc3c3ccccc32)C[C@H](C)N1	-1%	16%	-7%	25µM*
COc1ccc(C(=O)Nc2ccc(N3CCCC3)cc2)cc1	-6%	nt	-9%	nt
SMILES	ALOX12 inhib	p53ts 32C kill	HPGD block	p53ts 39C tox
O=[N+]([O-])c1cc(/C=N/n2c(-c3cccnc3)n[nH]c2=S)ccc1Cl	-3%	nt	4µM*	nt
COc1ccc(NC(=O)c2cc3n(n2)C(C(F)(F)F)CC(c2ccco2)N3)cc1 (stereo not drawn)	1%	-1%	-3%	5%
CCCCCCCCCCCCCCC/C=C\[C@H](O)[C@@H](NC(=O)CCCCCCCCCCCCC)OC (tested in a mixture with another compound)	-11%	5%	nt	?
O=C(NCC1CCCO1)c1cc(-c2ccc(Cl)cc2Cl)on1 (stereo not drawn)	1%	nt	8.9µM*	nt
Cc1[nH]n(-c2ccccc2)c(=O)c1C=Nc1cccc2cccnc12	11%	nt	-19%	nt
CC(=O)Nc1ccc2nc(SCC(=O)O)sc2c1	0%	-3%	-28%	-12%
COc1cc(/C=C2\S/C(=N/S(=O)(=O)c3ccccc3)NC2=O)c([N+](=O)[O-])cc1OC	-14%	-6%	7.1µM*	11%
CC1CCCCN1C(=O)/C(=C\c1ccccc1)c1ccccc1 (stereo not drawn)	6%	nt	14µM*	nt
CNc1nc(Sc2ccccc2)cc(C(F)(F)F)n1	-4%	nt	35µM*	nt
COc1cccc(C(=O)Nc2ccc(C)cc2)c1	2%	16µM*	-16%	16µM*
COc1ccc(OC)c(S(=O)(=O)N2CCC(C(=O)N3CCc4ccccc4C3)CC2)c1	-5%	-3%	22µM*	9%
O=C(Nc1ccc(C2CC2(Cl)Cl)cc1)c1ccccc1Br (stereo not drawn)	5%	nt	16µM*	nt

Screens from PubChem BioAssay.
